In PubChem BioAssay (NCI):
About 79,000 compounds went through this panel and 15% of them were active in at least one assay; those are over-represented in the sample as a whole. Values without a mark were called inactive. Calls of active or inactive are those of the source. Rule as the data show it: active = growth inhibition above about 70%; inactive = the rest.

How the values were obtained:
[1] = NCI Yeast Anticancer Drug Screen. Data for the rad50 strain (AID 155);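 also: 0% = growth of vehicle-only cultures of the same strain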; conditions: S. cerevisiae rad50 strain growth inhibition, active compounds read high
Outline: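 Relative growth inhibition (compound vs vehicle) was measured in yeast with a defined repair-gene alteration.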

[2] = NCI Yeast Anticancer Drug Screen. Data for the mec2-1 strain (AID 157); conditions: S. cerevisiae mec2-1 strain, active compounds read high
Outline: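 Growth inhibition is read against vehicle-treated controls after compound exposure of the mec2-1 yeast strain, which is defective in DNA damage repair or cell cycle control.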

[3] = NCI Yeast Anticancer Drug Screen. Data for the sgs1 mgt1 strain (AID 161);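 also: 0% = growth of cultures given vehicle only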; conditions: S. cerevisiae sgs1 mgt1 strain, active compounds read high
Outline: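 This yeast growth screen uses a strain with defined DNA-repair lesions; compound-treated growth is compared with vehicle-treated growth.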

[4] = NCI Yeast Anticancer Drug Screen. Data for the cln2 rad14 strain (AID 165);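 also: 0% = growth equal to vehicle treated cultures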; conditions: S. cerevisiae cln2 rad14 strain, active compounds read high
Outline: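 Growth inhibition, relative to vehicle-treated controls, is the read-out. The test organism is a yeast strain with defined genetic alterations, cln2 rad14.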

[5] = NCI Yeast Anticancer Drug Screen. Data for the bub3 strain (AID 167); conditions: S. cerevisiae bub3 mutant strain, active compounds read high
Outline: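 Screening used yeast with an engineered genetic alteration affecting cell cycle control. Compound-exposed cultures were compared with vehicle cultures, and reduced growth was taken as inhibition.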

[6] = NCI Yeast Anticancer Drug Screen. Data for the mlh1 rad18 strain (AID 175); conditions: S. cerevisiae mlh1 rad18 strain growth inhibition, active compounds read high
Outline: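 Cells of a genetically altered yeast strain, deficient in DNA damage repair, were treated with compound. Their growth was then compared with that of vehicle-treated cultures to give inhibition.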

[7] = at 5.0 µM (retest, dose inferred, filed as 0.5)
[8] = at 50.0 µM (retest, dose inferred, filed as 5.0)

SMILES	growth inhibition [1, 7]	growth inhibition [1, 8]	growth inhibition ([1]; at 50.0 µM)	growth inhibition [2, 7] [%]	growth inhibition [2, 8]	growth inhibition ([2]; at 50.0 µM)	growth inhibition [3, 7] [%]	growth inhibition [3, 8]	growth inhibition ([3]; at 50.0 µM)	growth inhibition [4, 7]	growth inhibition [4, 8]	growth inhibition ([4]; at 50.0 µM)	growth inhibition [5, 7]	growth inhibition [5, 8]	growth inhibition ([5]; at 50.0 µM)	growth inhibition [6, 7]	growth inhibition [6, 8]	growth inhibition ([6]; at 50.0 µM)
CCCCCCCCCCSC(=NCC)NCC	2%	99% (active)	66.9%	4	99% (active)	49.9%	51	99% (active)	46.7%	-6%	99% (active)	77.3% (active)	27%	99% (active)	59%	0%	99% (active)	99.5% (active)
CCCCCCCCN(CCCCCCCC)CC(O)c1cc2c(c3ccccc13)CCCC2 (configuration not stated)	10%	95% (active)	99.2% (active)	8	96% (active)	99.4% (active)	25	96% (active)	99.3% (active)	13%	94% (active)	99.2% (active)	28%	95% (active)	98.8% (active)	11%	96% (active)	98.8% (active)
C/C(=N/NC(N)=O)C1CC(CCC2([N+](=O)[O-])CCC(C)(O)C(/C(C)=N\NC(N)=O)C2)([N+](=O)[O-])CCC1(C)O (configuration not stated)	5%	-5%	10.6%	4	0%	14.1%	3	-1%	-6.4%	5%	-7%	9.6%	7%	-3%	96.7% (active)	1%	3%	2.1%
CC/C(=N\O)c1ccc2cc(Br)c3ccccc3c2c1	5%	89% (active)	98.7% (active)	-2	89% (active)	98.9% (active)	10	88% (active)	98.7% (active)	-10%	84% (active)	96.8% (active)	-4%	87% (active)	98.8% (active)	5%	88% (active)	98.6% (active)
O=C1CCC/C1=C\c1ccccc1	7%	15%	3.05%	7	5%	7.6%	3	6%	1.4%	-2%	-13%	49.3%	-2%	5%	6.1%	1%	4%	2.2%
C[C@]12CC[C@H](O)CC1=CC[C@@H]1C2CC[C@]2(C)NC(=O)CCC12 (some centres not stated)	-4%	0%	46.9%	1	4%	40.8%	-2	16%	82.8% (active)	1%	0%	53%	3%	4%	39.3%	-3%	1%	76% (active)
FC(F)(F)c1ccc(NC(=S)SCc2ccc3c(c2)OCO3)cc1	-5%	0%	74.5% (active)	-5	-1%	95% (active)	-3	25%	93.3% (active)	-11%	-15%	86.3% (active)	-8%	-6%	87% (active)	-8%	24%	93.2% (active)
FC(F)(F)c1ccccc1NC(=S)SCc1ccco1	1%	52%	93.7% (active)	1	32%	76.3% (active)	1	45%	87.7% (active)	-4%	17%	52.1%	8%	33%	81.3% (active)	-2%	57%	88.3% (active)
C=C1C(O)C2(O)OCC34C(CC5C(C)=CC(=O)C(O)C5(C)C23)OC(=O)C(OC(=O)C/C=C(\C)CCCCC)C14 (configuration not stated)	76% (active)	98% (active)	92.3% (active)	52	98% (active)	93.3% (active)	60	98% (active)	93% (active)	88% (active)	98% (active)	91.7% (active)	75% (active)	99% (active)	91.2% (active)	89% (active)	98% (active)	92.2% (active)
CCC(=NCCCCCCN=C(CC)c1cc(C)cc([N+](=O)[O-])c1O)c1cc(C)cc([N+](=O)[O-])c1O.[Fe]	10%	46%	80.9% (active)	-10	79% (active)	72.3% (active)	11	35%	72.2% (active)	-7%	49%	70.5% (active)	-1%	70% (active)	71.7% (active)	11%	63%	80.8% (active)
CCCCc1ccc2nccc(N/N=C/c3ccc(OC)c4ccccc34)c2c1	1%	91% (active)	80% (active)	-27	89% (active)	69.3%	2	94% (active)	76.7% (active)	-2%	73% (active)	62.4%	-4%	90% (active)	79% (active)	1%	88% (active)	90.1% (active)
COc1ccc(/C=C/c2cc(OC)c(OC)c(OC)c2)cc1O[Si](C)(C)C(C)(C)C	1%	-9%	-2.65%	0	-3%	-1.75%	-1	-5%	13.6%	1%	-4%	53.2%	-1%	-7%	-37.5%	1%	-6%	-4.45%
O=C(C(=Cn1c(=S)[nH]c2ccc([N+](=O)[O-])cc21)C(=O)c1ccccc1)c1ccccc1	-10%	3%	98% (active)	-14	-2%	92.5% (active)	-7	1%	92.2% (active)	-23%	-17%	74.8% (active)	-5%	6%	94.9% (active)	-4%	0%	96.3% (active)
C=CC(=O)Nc1ccccc1CC(c1c[nH]c2ccccc12)c1c[nH]c2ccccc12	34%	34%	85% (active)	26	26%	73.7% (active)	34	34%	81.5% (active)	12%	12%	84.3% (active)	21%	21%	74.5% (active)	27%	27%	76.9% (active)
CCCCCCCN(CCCCCCC)CC(O)Cc1cc2c(c3ccccc13)CCCC2 (configuration not stated)	6%	97% (active)	98.8% (active)	17	98% (active)	94.7% (active)	36	98% (active)	99.5% (active)	4%	97% (active)	98.7% (active)	3%	96% (active)	94.7% (active)	24%	97% (active)	98% (active)
Clc1cccc(C2SCc3nc4ccccc4n32)c1Cl (configuration not stated)	-2%	97% (active)	98.6% (active)	-3	98% (active)	98.4% (active)	2	98% (active)	97.5% (active)	-17%	97% (active)	97.4% (active)	1%	98% (active)	98.5% (active)	-4%	98% (active)	97.1% (active)
CC(CC(=O)c1ccc2sc3ccccc3c2c1)C(=O)O (configuration not stated)	6%	35%	58.4%	-4	47%	33.6%	14	62%	49.2%	-2%	24%	60.4%	-2%	21%	27.3%	15%	59%	56.8%
Cc1cccc(N=Nc2ccc(O)cc2)c1	-152%	98% (active)	99.6% (active)	-58	98% (active)	99.5% (active)	-71	98% (active)	99.4% (active)	-71%	98% (active)	98.6% (active)	-72%	97% (active)	98.5% (active)	-154%	98% (active)	99.3% (active)
CN(C)C1C=CCC(c2ccccc2)C1[N+](=O)[O-] (configuration not stated)	1%	83% (active)	93.2% (active)	10	68%	96.9% (active)	7	81% (active)	98.5% (active)	5%	70% (active)	92.3% (active)	1%	79% (active)	92.5% (active)	5%	94% (active)	98.8% (active)
